Hits are enriched below; roughly 3.5% of the tested compounds scored in any of these assays.
GPR151 ag = activates the human receptor GPR151; Q8TDV0; PathHunter beta-arrestin GPR151 cells, luminescence; activation, % at 11.2 µM; actives 1% (n = 650,000); in the data active = activation above about 4.9%
TEAD-YAP block = TEAD-YAP interaction inhibition. HEK-TIYL cells, TEAD-Gal4/YAP UAS-luciferase luminescence. inhibition, % at 9.12 µM. actives 1.4% (n = 640,000). AID 1259422; in the data active = inhibition above about 32%
MITF inh = human MITF inhibition, primary screen | O75030 | AlphaScreen MITF homodimerization, bead proximity signal | actives 0.91% (n = 650,000) | inhibition, % at 2.6 µM; in the data active = inhibition above about 50%
Target sequence (O75030 whole entry, looked up): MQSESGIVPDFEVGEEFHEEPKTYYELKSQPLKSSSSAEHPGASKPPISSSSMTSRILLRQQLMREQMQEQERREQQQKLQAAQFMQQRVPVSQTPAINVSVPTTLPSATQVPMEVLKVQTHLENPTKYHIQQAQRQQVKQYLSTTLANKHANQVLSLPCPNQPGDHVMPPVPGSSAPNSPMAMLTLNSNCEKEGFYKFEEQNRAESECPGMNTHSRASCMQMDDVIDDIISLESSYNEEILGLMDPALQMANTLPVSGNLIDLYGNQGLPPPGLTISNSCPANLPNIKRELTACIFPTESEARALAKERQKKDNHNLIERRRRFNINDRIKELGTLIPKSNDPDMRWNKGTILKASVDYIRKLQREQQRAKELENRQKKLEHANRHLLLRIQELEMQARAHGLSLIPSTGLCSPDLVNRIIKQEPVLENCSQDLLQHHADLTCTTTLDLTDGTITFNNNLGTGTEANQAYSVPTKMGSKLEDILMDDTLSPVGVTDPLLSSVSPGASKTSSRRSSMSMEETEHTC
FBW7 act = activators of human E3 ligase FBW7; AlphaScreen FBW7–phospho-cyclin E peptide binding, activator screen; normalized activity (activation), % at 26.1 µM; actives 0.13% (n = 650,000); AID 1259310; in the data active = normalized activity above about 1.9%;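 note: purified mutant Fbw7 with reduced substrate affinity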
GPR151 conf act = confirmation of human GPR151 activators; shares compounds with GPR151 ag; GPR151 PathHunter beta-arrestin cells, luminescence, 90 min; % of EA-reagent control over plate median; activation, % at 11.2 µM; 6,700 tested, under 10 active; AID 1508609;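 active = mean percent activation across replicates above the confirmation screen cutoff of 4.91%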
GPR119 ag = counter-screen for GPR151 activators: effect on human GPR119. shares compounds with GPR151 ag. GPR119 PathHunter beta-arrestin cells, luminescence, 90 min; 0 = compound-well median, 100 = enzyme-acceptor control. activation, % at 11.2 µM. actives 0.3% (n = 6,700). AID 1508611;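 active = mean percent activation in the counterscreen above 29.09%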;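 note: counterscreen on off-target GPR119 to flag nonselective hits from the GPR151 activator screen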
Each line names hits and unclear results; the compound was inactive in the other large screens (follow-up assays come after a bar, where shown).

O=[N+]([O-])/C=C/c1ccccc1OCc1ccc(F)cc1	none
CCCCCCCCCCCCCCCC[n+]1ccccc1	GPR151 ag 5.0, TEAD-YAP block 60.0 | GPR151 conf act inactive | GPR119 ag inactive
COc1ccc(C(=O)OC2CC3CCC(C2)N3)cc1OC (stereo unspecified)	none
CN1CCN(Cc2cccc(F)c2)CC1	none
COc1ccc(C(=O)O)cc1OC	GPR151 ag 5.7 | GPR151 conf act inactive | GPR119 ag inactive
CN1C(=O)NC(=O)/C(=C/c2ccc(-c3ccccc3[N+](=O)[O-])o2)C1=O	GPR151 ag 5.0 | GPR151 conf act inactive | GPR119 ag inactive
N#CCC(=O)NN1Cc2ccccc2C1=N	GPR151 ag 6.8 | GPR151 conf act inactive | GPR119 ag inactive
CCCC[n+]1cc(NC(=O)c2ccccc2Br)on1	none
Cc1ccccc1NC(=O)C1C(C)(C)C1(C)C	GPR151 ag 9.3 | GPR151 conf act inactive | GPR119 ag inactive
Cc1c(C(=O)c2ccc3ccccc3c2)c2cccc3c2n1[C@H](CN1CCOCC1)CO3	GPR151 ag 5.4 (no result: TEAD-YAP block) | GPR151 conf act inactive | GPR119 ag inactive
C=CCOc1ccccc1/C=C/[N+](=O)[O-]	GPR151 ag 7.3 | GPR151 conf act inactive | GPR119 ag inactive
Fc1cccc(CN2CCN(c3ccc(Cl)cc3)CC2)c1	none
CC(=O)c1ccc(OCC(=O)N2CCCC(N(C)CCc3ccccc3)C2)cc1 (stereo unspecified)	GPR151 ag 5.0 | GPR151 conf act inactive | GPR119 ag inactive
O=C(COc1ccccc1Cl)N1CCN(Cc2ccccc2)CC1	none

Bioassay records from PubChem.
